E coli growth-1: E. coli growth inhibition, primary screen, OD600; Escherichia coli growth, 23 h; hits give low values; OD600 absorbance (concentration not given with the values); actives 0.21% (n = 330,000); AID 1053175, 2014;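 active = OD600 absorbance below the run mean of sample wells minus 3.6 SD, in any replicate, cut at about 0.56 in these data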
phage Ecoli inh: growth loss of phage-infected E. coli, primary screen, RecBCD inhibitor project, absorbance, with phage, HTS; actives 0.26% (n = 360,000); inhibition, % at 11.9 µM; AID 651602, 2012; in the data active = inhibition above about 11%
E coli growth-2: E. coli V3065 growth inhibition, primary screen, counter-screen for AddAB inhibitor project, absorbance, OD600; 18 h; AID 449728, 2010; inhibition, % at 11.9 µM; actives 0.27% (n = 330,000);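 active = inhibition above the campaign's mean inhibition across all tested compounds plus 3 SD, cut at about 9.9% in these data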;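 note: uninfected addAB+ strain grown without phage in ampicillin broth; 0% = DMSO wells and 100% = ciprofloxacin 0.95 µg/ml wells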
AddAB inh: growth inhibition of E. coli expressing H. pylori AddAB, primary screen, AddAB inhibitor project, absorbance. inhibition, % at 11.9 µM. actives 0.29% (n = 330,000). AID 435030, 2010; in the data active = inhibition above about 12%;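 note: 0% = vehicle wells of infected cells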
Tat transport: E. coli Tat export inhibitors, primary screen, MC4100, TorA-mCherry reporter, fluorescence, single point. inhibition, % at 10 µM. actives 0.036% (n = 340,000). AID 488895, 2010;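 active = mean replicate inhibition at least 50% and at least half of replicates individually reaching 50%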;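 note: exported cargo escapes ClpAP degradation while cytoplasmic cargo is degraded and loses fluorescence; 0% = median of neutral control wells and 100% = median of NaSCN control wells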
RecBCD conf: growth loss of phage-infected RecBCD+ E. coli, confirmation, RecBCD inhibitor project, absorbance, E. coli V66, T4 gene 2 phage. E. coli V66 + T4 2- phage, growth OD. actives 45% (n = 890). shares compounds with phage Ecoli inh. inhibition, % at 11.9 µM. AID 651982, 2013;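 active = mean inhibition over triplicates exceeding the hit threshold derived in the original primary screen, cut at about 11% in these data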
Ecoli viability: E. coli viability inhibition, counter-screen for RecBCD inhibitor project, absorbance, high throughput | actives 29% (n = 890) | AID 651983, 2013 | inhibition, % at 11.9 µM | shares compounds with phage Ecoli inh | absorbance (OD) growth; in the data active = inhibition above about 20%;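 note: E. coli strain V66 grown with compound alone and no phage infection; 0% = bacteria with DMSO vehicle only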
AddAB phage OD: growth loss of phage-infected AddAB-carrying E. coli, confirmation, counter-screen for RecBCD inhibitor project, absorbance, E. coli V3065, T4 phage | AID 651984, 2013 | actives 45% (n = 890) | E. coli expressing H. pylori AddAB + T4 phage, OD growth; gene 2 mutant T4, recBCD-deleted host | shares compounds with phage Ecoli inh | inhibition, % at 11.9 µM;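 active = mean inhibition above the solvent-only control wells' mean plus 3 SD, cut at about 22% in these data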;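 note: higher means less bacterial growth from phage killing when AddAB is blocked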
The depositor's hits bear a star; ? = inconclusive; nt = no result shown. Sampled rows, rich in hits. Any-hit rate of the full collection: about 0.5%.

SMILES	E coli growth-1	phage Ecoli inh	E coli growth-2	AddAB inh	Tat transport	RecBCD conf	Ecoli viability	AddAB phage OD
CN(C)c1cccc(C(=O)NN=Cc2ccoc2)c1	0.68	nt	nt	nt	nt	nt	nt	nt
COc1cc(C(=O)N=c2sccn2C)c([N+](=O)[O-])cc1OC	0.68	3	nt	nt	-3	nt	nt	nt
COc1ccc(C(=O)COc2ncnc3cc(Cl)ccc23)cc1	0.7	98*	2	1	10	-5	-5	0
Oc1ccc(/C=N/Nc2ccc(Cl)nn2)c(O)c1O	nt	11*	3	2	-3	3	2	21*
N#Cc1c2ccc([N+](=O)[O-])cc2[n+]([O-])n1-c1ccccc1	nt	17*	38*	37*	0	16*	18	51*
FC(F)(F)c1cccc(NC(=S)NNC(=S)Nc2cccc(C(F)(F)F)c2)c1	nt	nt	0	-3	nt	nt	nt	nt
COc1ccc(C=NNc2nnc(C)n2N)cc1OC	0.7	nt	nt	nt	nt	nt	nt	nt
CCOc1ccc(OCC(=O)Nc2ccccc2C(F)(F)F)cc1	0.71	4	0	-1	2	nt	nt	nt
Cn1nc(C(=O)NCC(=O)Nc2ccc(F)c(F)c2)ccc1=O	nt	11*	nt	nt	nt	0	-1	-3
O=C(Nc1ncc([N+](=O)[O-])s1)C1CC(=O)N(c2ccc(F)cc2)C1 (centres undefined)	0.56	1	-3	4	-6	nt	nt	nt
CNc1ncnc(Sc2nc(N)nc3nc[nH]c23)c1[N+](=O)[O-]	nt	62*	nt	nt	-1	55*	65*	79*
CC(C)(C)CN1C(=O)C(=O)NCC1Cc1ccc(O)cc1 (centres undefined)	0.67	nt	nt	nt	nt	nt	nt	nt
Cc1onc(-c2ccccc2)c1C(=O)NN=Cc1cc(Cl)cc(Cl)c1O	nt	11*	nt	nt	nt	-1	1	2
NC(=O)/C(=C\c1ccc([N+](=O)[O-])o1)c1ccco1	nt	100*	nt	nt	nt	102*	103*	101*
S=C(NN=C(c1ccccc1)c1ccccn1)N(Cc1ccccn1)Cc1ccccn1	nt	15*	nt	nt	-8	6	8	9
Cc1[nH]nc(C(=O)NN=Cc2ccccc2Cl)c1N=NN(C)C	nt	14*	nt	nt	0	8	10	42*
O=C(O)c1cn(-c2ccc(F)cc2)c2cc(N3CCNCC3)c(F)cc2c1=O	nt	99*	nt	nt	114*	102*	103*	103*
CCCn1c(SCC(=O)NC2CCCC2)nnc1-c1ccccn1	0.67	38*	0	-1	-3	-2	-1	3
Fc1ccc(NC(=S)Nc2ccccc2OC(F)F)cc1Cl	0.6	13*	2	5	4	5	7	9
CC(O)C(C(=O)N1CCNCC1)n1cc(CCCCN)nn1 (centres undefined)	0.7	nt	nt	nt	nt	nt	nt	nt
CC(C)C(CCNC1CCN(C)CC1)c1ccc(Cl)cc1 (centres undefined)	0.63	3	-2	2	-21	nt	nt	nt
O=C(Nc1ccc2[nH]ncc2c1)c1ccc(F)cc1	0.7	12*	0	4	-2	-1	-2	-2
CCOc1ccc2c(c1)S/C(=C\c1cccs1)C(=O)N2	0.69	54*	0	1	-7	0	1	5
Cc1nc2c(C)cccn2c1C(O)=C1C(=O)C(=O)N(CCN2CCOCC2)C1c1ccncc1 (centres undefined)	0.65	nt	nt	nt	nt	nt	nt	nt
Nc1nc(=O)n(C2CC(O)C(CO)O2)cc1F (centres undefined)	nt	87*	nt	nt	?	78*	77*	90*
C#CCNC(=O)C1=CC(C(C)(C)C)CC(OCc2ccc(CO)cc2)O1 (centres undefined)	0.69	nt	nt	nt	nt	nt	nt	nt
Cc1c(Cc2ccc3c(c2)OCO3)sc(NC(=O)C(C)(C)C)c1C#N	0.79	100*	-1	0	-2	-1	-2	-1
O=c1c2cc([N+](=O)[O-])ccc2sn1-c1ccccc1	nt	4	nt	nt	nt	nt	nt	nt
Oc1ccc(/C=N/NC(=S)Nc2cccnc2)c(O)c1O	nt	15*	nt	nt	2	11*	12	32*
